Experimental findings from PubChem BioAssay are described below.

Structures are written as SMILES. Activity calls are given as the source filed them. Unless noted, how the calls were made is not given here.

A short description of test [1]: HepG2 liver cancer cell viability effects, profiling panel, resazurin fluorescence, 24 h, PK04 Diversity Set (AID 1172). Further: test concentration not given here. The following applies: higher = more signal. (Alamar Blue is a resazurin reagent that responds to reducing activity.)
Test [2] in a line: basal S. cerevisiae growth modulation, no modifier, primary screen, OD600, strain BY4716, 24 h, basal condition (AID 1173). The following applies: OD600, 24 h, higher = more signal, called active from +8 up or from −8 down.
Test [3] in a line: MM1S myeloma cell viability, profiling panel, resazurin fluorescence, basal, 24 h, PK04 Diversity Set (AID 1174). Further: test concentration not given here. The conditions noted are these: higher = more signal, called active from +8 up or from −8 down.
Test [4] has as its target Dihydroorotate dehydrogenase (quinone), mitochondrial (Plasmodium falciparum (isolate 3D7)) (UniProt Q08210). The test can be described thus: PfDHODH enzyme inhibitors, primary screen, biochemical, C-terminal His tag, absorbance 600 nm (AID 1175).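 Further: recombinant parasite enzyme with a five histidine tag at its C terminus; test concentration not given here.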 The following applies: DCIP absorbance 600 nm, higher = more signal, called active from +8 up or from −8 down.
The nature of test [5]: P. aeruginosa biofilm formation inhibitors, primary screen, strain PAO1, LB-PBS medium, absorbance 600 nm (AID 1176). Further: test concentration not given here. The conditions noted are these: P. aeruginosa PAO1 growth/biofilm, A600, 12 h; higher = more signal.
A short description of test [6]: S. cerevisiae RM11-1a growth modifiers, primary screen, strain RM11-1a, OD600, basal, 24 h (AID 1177).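 Further: cultures grown under basal conditions with no added stressor; test concentration not given here.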 The conditions noted are these: OD600, 24 h, higher = more signal, called active from +8 up or from −8 down.
The nature of test [7]: E. coli acrAB mutant growth effects, primary screen, E. coli filamentation inducers, strain DRC39, OD650, 24 h (AID 1178).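 Further: growth measured as culture turbidity by optical density at 650 nm; test concentration not given here.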 The conditions noted are these: higher = more signal, called active from +8 up or from −8 down.
Test [8] is described as follows: E. coli acrAB mutant growth effects, primary screen, E. coli filamentation inducers, strain DRC39, OD650, 48 h (AID 1179).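 Further: screen aims at cell division blockers that make cells filament.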 The following applies: E. coli DRC39 delta-acrAB growth, higher = more signal, called active from +8 up or from −8 down.
A short description of test [9]: RPMI8226 myeloma cell viability, profiling panel, resazurin fluorescence, basal, 24 h, PK04 Diversity Set (AID 1180).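 Further: RPMI8826 multiple myeloma cell line at 5000 cells per well; test concentration not given here.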 The conditions noted are these: higher = more signal.
Test [10] addresses E3 ubiquitin-protein ligase XIAP (Homo sapiens) (UniProt P98170). In words: XIAP binders, primary screen, biophysical, small-molecule microarray, fluorescence 635 nm (AID 1181).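 Further: score merges 667 nm emission and signal to noise over triplicate slides.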 The conditions noted are these: small-molecule microarray binding, higher = more signal.

E3 ubiquitin-protein ligase XIAP (Homo sapiens), sequence (P98170 whole entry, looked up): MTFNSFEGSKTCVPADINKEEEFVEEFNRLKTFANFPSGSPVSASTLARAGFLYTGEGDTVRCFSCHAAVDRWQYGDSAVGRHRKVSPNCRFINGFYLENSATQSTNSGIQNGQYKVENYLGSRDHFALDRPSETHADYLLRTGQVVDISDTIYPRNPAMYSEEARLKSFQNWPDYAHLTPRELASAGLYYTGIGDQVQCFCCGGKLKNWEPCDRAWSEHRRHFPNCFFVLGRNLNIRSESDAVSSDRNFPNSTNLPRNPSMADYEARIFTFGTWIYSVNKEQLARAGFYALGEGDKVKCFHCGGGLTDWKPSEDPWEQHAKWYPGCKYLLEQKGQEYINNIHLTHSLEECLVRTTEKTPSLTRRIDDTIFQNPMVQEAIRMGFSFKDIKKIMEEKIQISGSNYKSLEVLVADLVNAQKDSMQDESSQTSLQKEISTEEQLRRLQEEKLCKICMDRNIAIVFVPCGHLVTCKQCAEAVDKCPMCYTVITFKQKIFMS
Dihydroorotate dehydrogenase (quinone), mitochondrial (Plasmodium falciparum (isolate 3D7)), sequence (Q08210 whole entry, looked up): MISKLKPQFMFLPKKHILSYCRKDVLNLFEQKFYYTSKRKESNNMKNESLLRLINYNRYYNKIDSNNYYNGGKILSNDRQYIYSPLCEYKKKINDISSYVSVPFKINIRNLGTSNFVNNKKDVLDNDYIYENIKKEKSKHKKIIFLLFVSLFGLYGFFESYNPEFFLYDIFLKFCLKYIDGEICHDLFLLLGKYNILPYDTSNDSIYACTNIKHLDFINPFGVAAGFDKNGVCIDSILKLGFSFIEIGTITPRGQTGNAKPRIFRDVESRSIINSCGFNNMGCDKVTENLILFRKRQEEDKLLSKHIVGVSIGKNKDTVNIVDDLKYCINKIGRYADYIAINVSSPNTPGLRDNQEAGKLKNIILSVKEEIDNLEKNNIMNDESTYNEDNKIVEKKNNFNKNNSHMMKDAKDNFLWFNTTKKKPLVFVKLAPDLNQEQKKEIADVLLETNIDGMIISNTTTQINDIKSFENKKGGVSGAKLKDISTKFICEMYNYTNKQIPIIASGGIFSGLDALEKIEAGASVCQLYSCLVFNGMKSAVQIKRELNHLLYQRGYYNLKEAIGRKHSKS

With `O=c1cccc(-c2cccc3ccccc23)o1`, the z-score in [1] was -0.0368; in test [2], -14.1 (active); in test [3] it was -0.0171 (inactive); in test [5], 0.794 (inactive); in test [6], -1.95 (inactive); in test [7] it was -0.0645 (inactive). The figures for the z-score in test [8] and in [9] were -0.0042 (inactive) and 0.024, respectively. In addition, the figures for the composite z-score in [4] and in [10] were -2.39 (inactive) and 0.126, respectively.
`COc1ccc(C#Cc2ccc3c(c2)[C@]2(C(=O)N3)[C@H](c3ccc(OCCO)cc3)N3[C@H](c4ccccc4)[C@H](c4ccccc4)OC(=O)[C@H]3[C@@H]2C(=O)Nc2nc3ccccc3s2)cc1`: the z-score was 0.534 in test [1]; 0.436 (inactive) in test [2]; 0.217 (inactive) in [3]; 3.64 (inactive) in [5]; 1.55 (inactive) in [6]; 0.528 (inactive) in test [7]. In addition, the z-score is 1.25 (inactive) in [8] and 0.174 in test [9]. Besides, the composite z-score was -3.02 (inactive) in test [4] and 0.75 in test [10].
Consider `O=C1C2C=CC(C(O)CCc3ccccc3)N(Nc3ccccc3)C2C(=O)N1c1ccccc1` (stereo not given), for which the z-score in [1] is -0.999; in [2] it was -0.287 (inactive); in test [3], -1.81 (inactive); in [5], 1.12 (inactive); in test [6] it was 0.361 (inactive); in test [7], -0.97 (inactive). Further, the z-score was -1.18 (inactive) in test [8] and -1.67 in test [9]. Further, the values for the composite z-score in test [4] and in test [10] were 0.228 (inactive) and -0.16, respectively.
Turning to `CCCNC(=O)[C@@]1(c2ccc([N+](=O)[O-])cc2)CC(=O)N(CC23CC4CC(CC(C4)C2)C3)[C@@H]1c1ccc(CO)cc1I`, the z-score in test [1] is -2.95; in test [2] it was 0.285 (inactive); in [3] it was -3.47 (inactive); in test [5], 0.32 (inactive); in test [6] it was 1.34 (inactive); in [7] it was -0.643 (inactive). The z-score in [8] was 0.198 (inactive); in test [9], -4.07. Besides, the figures for the composite z-score in [4] and in [10] were 0.286 (inactive) and -0.0749, respectively.
Take `O=C(NCCN1CCOCC1)[C@@H]1c2ccccc2C(=O)N(Cc2cc(F)cc(C(F)(F)F)c2)[C@H]1c1ccc(CO)cc1`: the z-score in test [1] is -0.375; in test [2] it was -0.191 (inactive); in test [3], 0.362 (inactive); in test [5], -0.0807 (inactive); in test [6], -0.64 (inactive); in [7] it was 0.552 (inactive). For the same compound, the z-score in test [8] was -0.232 (inactive); in test [9], 0.419. The composite z-score in test [4] was -0.517 (inactive); in test [10], 0.0451.
On to `COc1ccc([Si](C)(C)[C@@H]2[C@@H](CCO)O[C@]3(C(=O)N(Cc4ccc(N5C(=O)c6cccc7cccc5c67)cc4)c4ccccc43)[C@H]2C)cc1`, for which the z-score was -0.454 in [1]; 0.338 (inactive) in test [2]; -0.898 (inactive) in test [3]; 1.51 (inactive) in test [5]; 3.87 (inactive) in [6]; 1.68 (inactive) in test [7]. Further, the z-score in test [8] is 1.19 (inactive); in [9] it was -4.48. Also, the results for the composite z-score in [4] and in test [10] were -0.774 (inactive) and 0.0623, respectively.
Consider `[N-]=[N+]=NCc1ccccc1C[C@]1(C(=O)N2CCOCC2)N=C(c2ccc(OCCCO)cc2)O[C@H]1c1ccccc1`, for which the z-score in test [1] is -0.552; in test [2], -0.34 (inactive); in [3], -2.29 (inactive); in test [5] it was -0.537 (inactive); in [6], 0.328 (inactive); in [7] it was 0.685 (inactive). Also, the z-score in test [8] was 0.694 (inactive); in test [9] it was -4.46. Also, the composite z-score was 1.44 (inactive) in test [4] and -0.0884 in test [10].
On to `CCCCCCC#C[Si](O[C@H](c1ccccc1)c1cn([C@H](C)c2ccccc2)nn1)(C(C)C)C(C)C`, for which the z-score in test [1] is 1.94; in [2] it was 0.243 (inactive); in [3], 2.59 (inactive); in test [5] it was -0.443 (inactive); in test [6], 0.53 (inactive); in [7], -0.0375 (inactive). Also, the z-score in [8] was 0.622 (inactive); in test [9], 3.6. Further, the composite z-score is -0.204 (inactive) in test [4] and -0.359 in test [10].
For `C[N+](C)(C)CCCC[C@@H]1NC(=O)[C@@H]2C[C@H](C(=O)NCCCCCCNC(=O)CS)[C@H](c3cccc(OCCO)c3)N2C1=O`, the z-score in test [1] is 0.0265; in test [2], 0.159 (inactive); in test [3], -0.0664 (inactive); in test [5], -0.117 (inactive); in [6], -0.18 (inactive); in test [7], 0.253 (inactive). The values for the z-score in [8] and in test [9] were 0.832 (inactive) and 0.24, respectively. For the same compound, the results for the composite z-score in test [4] and in test [10] were 0.092 (inactive) and 0.131, respectively.
As to `COCCOC(=O)N1C(=O)[C@@]2(c3cc(C#CCCO)ccc31)[C@H](c1ccc(O)cc1)N1[C@H](c3ccccc3)[C@H](c3ccccc3)OC(=O)[C@H]1[C@@H]2C(=O)N1CCCCCCC1`, the z-score in test [1] was -0.681; in [2], 0.015 (inactive); in [3] it was -0.216 (inactive); in [5], 0.915 (inactive); in [6], 0.38 (inactive); in test [7] it was 0.27 (inactive). Further, the z-score in test [8] is -0.002 (inactive); in test [9] it was -0.98. Moreover, the composite z-score in [4] is 0.232 (inactive); in [10] it was 0.23.
On to `O=C1O[C@H](c2ccccc2)[C@H](c2ccccc2)N2[C@H]1[C@@H](C(=O)Nc1nc3ccccc3s1)[C@]1(C(=O)Nc3ccc(C#CC4=CCCCC4)cc31)[C@H]2c1ccc(OCCO)cc1`, for which the z-score in test [1] is 0.281; in test [2], 1.63 (inactive); in test [3], -0.543 (inactive); in [5], 3.01 (inactive); in test [6], 1.46 (inactive); in test [7], -0.154 (inactive). For the same compound, the z-score in test [8] was -0.686 (inactive); in test [9], -0.496. Also, the composite z-score in test [4] is -3.03 (inactive); in [10] it was -0.24.
Turning to `Cc1cc(C)c(C(O)C2C=CC3C(=O)NC(=O)C3N2Nc2ccccn2)c(C)c1` (stereo not given), the z-score was -1.25 in test [1]; 0.705 (inactive) in [2]; -1.78 (inactive) in test [3]; 0.9 (inactive) in test [5]; 0.276 (inactive) in [6]; -0.579 (inactive) in [7]. For the same compound, the values for the z-score in [8] and in test [9] were -0.342 (inactive) and -0.68, respectively. Moreover, the composite z-score in test [4] was 1.41 (inactive); in [10], 0.203.
On to `COC(=O)[C@@]1(Cc2ccc(OC)cc2)[C@H]2c3cc(C(=O)N4CCCC4)n(CCc4ccccn4)c3C[C@H]2CN1C(=O)c1ccccc1`, for which the z-score in test [1] is -0.608; in test [2] it was 1.17 (inactive); in test [3], -1.55 (inactive); in test [5] it was 1.5 (inactive); in test [6] it was 0.664 (inactive); in test [7], -0.784 (inactive). Moreover, the figures for the z-score in test [8] and in test [9] were -0.912 (inactive) and -2.73, respectively. The values for the composite z-score in test [4] and in test [10] were -0.362 (inactive) and 0.0976, respectively.
On to `COCCOC(=O)N1C(=O)[C@@]2(c3ccccc31)[C@H](C(=O)N1CCCCCCC1)[C@H]1C(=O)O[C@H](c3ccccc3)[C@H](c3ccccc3)N1[C@@H]2c1ccccc1OCCO`, for which the z-score is -0.415 in test [1]; 0.406 (inactive) in test [2]; -0.89 (inactive) in [3]; 3.81 (inactive) in [5]; 1.79 (inactive) in [6]; -0.38 (inactive) in test [7]. The z-score was 0.0795 (inactive) in test [8] and -0.201 in test [9]. Besides, the composite z-score in [4] is -0.089 (inactive); in [10], 0.496.
As to `COC(=O)[C@@]1(Cc2ccc(F)cc2)[C@H]2c3cc(C(=O)N(C)C)n(CCc4c[nH]c5ccc(OC)cc45)c3C[C@H]2CN1C(=O)c1ccccc1`, the z-score in test [1] is -0.643; in [2] it was 0.971 (inactive); in test [3], -2 (inactive); in test [5], 4.65 (inactive); in [6], 0.679 (inactive); in test [7], -0.562 (inactive). Moreover, the z-score in [8] was -0.681 (inactive); in test [9], -1.59. Also, the figures for the composite z-score in test [4] and in test [10] were -2.26 (inactive) and 0.326, respectively.
`CN1C(=O)C2C=CC(C(O)c3ccc(Br)cc3)N(Nc3ccccc3)C2C1=O` (stereo not given): the z-score in test [1] was 0.0752; in test [2], -0.348 (inactive); in test [3], -0.26 (inactive); in test [5] it was 0.434 (inactive); in [6] it was 0.732 (inactive); in test [7] it was -0.398 (inactive). Further, the z-score is -0.413 (inactive) in [8] and 0.296 in test [9]. Also, the composite z-score in [4] is -0.125 (inactive); in test [10], -0.0773.
For the compound `Cc1ccc(S[C@]2(C(=O)NCCCN(C)C)CC(=O)N(Cc3ccccc3)[C@@H]2c2ccc(CO)cc2)cc1`, the z-score in test [1] was -0.519; in test [2], -0.686 (inactive); in test [3], 0.833 (inactive); in test [5], 0.317 (inactive); in test [6], -0.358 (inactive); in test [7], -0.194 (inactive). Further, the figures for the z-score in test [8] and in [9] were -0.435 (inactive) and 0.63, respectively. The values for the composite z-score in test [4] and in [10] were -0.336 (inactive) and -0.185, respectively.
